Like-named read-outs stand apart in the source and are kept apart here.
Key:
Set-up in all cases: species or system human, MV4-11 + K-562 + COLO205 + SK-N-BE2 + OVCAR-8
PI4KA = conditions: read-out: apparent Kd, compound concentrations: 100 nM and 1000 nM (sheet 'Samples'), n = 1
PI4KB = conditions: read-out: apparent Kd, compound concentrations: 100 nM and 1000 nM (sheet 'Samples'), n = 1
PIK3CG = conditions: read-out: apparent Kd, compound concentrations: 100 nM and 1000 nM (sheet 'Samples'), n = 1
PIM2 = conditions: read-out: apparent Kd, n = 1
PRKDC = conditions: read-out: apparent Kd, compound concentrations: 100 nM and 1000 nM (sheet 'Samples'), n = 1
PRKD2 = conditions: read-out: apparent Kd; compound concentrations:100 nM and 1000 nM (sheet 'Samples'); n = 1
PRKD3 = conditions: read-out: apparent Kd; compound concentrations:100 nM and 1000 nM (sheet 'Samples'); n = 1
TESK2 = conditions: read-out: apparent Kd, compound concentrations: 100 nM and 1000 nM (sheet 'Samples'), n = 1
TGFBR2 = conditions: read-out: apparent Kd; compound concentrations: 100 nM and 1000 nM (sheet 'Samples'), CATDS: 0.45581202141121302; n = 1
PIM3 = conditions: read-out: apparent Kd, compound concentrations: 100 nM and 1000 nM (sheet 'Samples'), n = 1
PKN3 = conditions: read-out: apparent Kd, n = 1
PDGFRB = conditions: read-out: apparent Kd, compound concentrations: 100 nM and 1000 nM (sheet 'Samples'), n = 1
PKN2 = conditions: read-out: apparent Kd; compound concentrations:100 nM and 1000 nM (sheet 'Samples'); n = 1
PDXK = conditions: read-out: apparent Kd, compound concentrations: 100 nM and 1000 nM (sheet 'Samples'), n = 1
[1] = compound concentrations:100 nM and 1000 nM (sheet 'Samples')

With `Nc1ncc(-c2ccc3nccc(-c4ccncc4)c3c2)cc1S(=O)(=O)N1CCCCC1` [GSK1693850A] as the compound, how does the potency estimated from few doses (PI4KA; CATDS: 8.4526475439373194E-2) read?
The potency estimated from few doses was 464 nM.

What about the potency estimated from few doses (PI4KB; CATDS: 7.2380110997406405E-2) of the same compound?
Its potency estimated from few doses is 777 nM.

What about the potency estimated from few doses (PIK3CG; CATDS: 0.150773969962682) of the same compound?
Its potency estimated from few doses is 88.7 nM.

What about the potency estimated from few doses (PIM2; compound concentrations: 100 nM and 1000 nM (sheet 'Samples'), CATDS: 5.9438014075045897E-2) of the same compound?
Its potency estimated from few doses is 1790 nM.

And the potency estimated from few doses (PRKDC; CATDS: 8.88426876970108E-2)?
Its potency estimated from few doses is 398 nM.

Which potency estimated from few doses (PRKD2) does the source give for `Cc1cccc(-c2nc(Nc3ccc4c(cnn4C)c3)c3ccccc3n2)n1` [GW876731X] here?
The potency estimated from few doses was 26.7 nM.

What about the potency estimated from few doses (PRKD3) of the same compound?
The potency estimated from few doses was 32.8 nM.

Which potency estimated from few doses (TESK2; CATDS: 0.33988229357461403) does the source give for `Cc1ccccc1Cn1ccn2c(=O)cc(N3CCOCC3)nc12` [GSK2269905A] here?
The potency estimated from few doses was 1410 nM.

How did the potency estimated from few doses (PI4KB; CATDS: 0.55367516713285103) turn out when `COC(=O)C(NC(=O)NC1CCN(c2ccnc(Nc3ccc(F)cc3)n2)C1)c1ccccc1` (centres unmarked) [GSK1379712_KCGS] was run?
Its potency estimated from few doses is 946 nM.

What about the potency estimated from few doses (TGFBR2) of the same compound?
The potency estimated from few doses was 1400 nM.

`CCSc1ccc(-c2nc3n(c2-c2ccncc2)CCC3)cc1.CCSc1ccc(-c2nc3n(c2-c2ccncc2)CCC3)cc1.Cl.Cl` [SKF-106164-A2] was tested. Which potency estimated from few doses (PIM3; CATDS: 1) did it give?
Its potency estimated from few doses is 1300 nM.

With `Cc1cc(-c2ccc3c(c2)CC[C@@H](N[C@@H](C)c2ccccc2)C3)cnc1N.Cc1cc(-c2ccc3c(c2)CC[C@@H](N[C@@H](C)c2ccccc2)C3)cnc1N.Cl.Cl` [GW412617A] as the compound, how does the potency estimated from few doses (PIM3; CATDS: 0.55054057410094004) read?
The potency estimated from few doses was 1020 nM.

And the potency estimated from few doses (TESK2; CATDS: 0.45795860987145298)?
The potency estimated from few doses was 1470 nM.

`Nc1c(C(=O)c2cccc(C(O)(CO)CO)c2)cnn1-c1ccc(F)cc1` [RO3201790-000] was tested. Which potency estimated from few doses (PI4KB; CATDS: 0.52236122392279105) did it give?
Its potency estimated from few doses is 888 nM.

And the potency estimated from few doses (PKN3; compound concentrations: 100 nM and 1000 nM (sheet 'Samples'), CATDS: 0.47947466272848499)?
Its potency estimated from few doses is 1050 nM.

With `O=C(NCCNc1ccnc(Nc2ccc(F)cc2)n1)Nc1ccccc1F` [GSK1379880A] as the compound, how does the potency estimated from few doses (PDGFRB; CATDS: 0.36710217729011002) read?
Its potency estimated from few doses is 1450 nM.

For `CCn1c(-c2nonc2N)nc2ccccc21` [SB-693162], which potency estimated from few doses (PKN2) is on record?
The potency estimated from few doses was 157 nM.

What about the potency estimated from few doses (PKN3; [1]) of the same compound?
The potency estimated from few doses was 1280 nM.

How did the potency estimated from few doses (PI4KB; CATDS: 1) turn out when `CCCc1ccc(S(=O)(=O)NC2CCN(c3ccnc(Nc4ccc(OC)cc4)n3)C2)cc1` (centres unmarked) [GSK1379737A] was run?
The potency estimated from few doses was 901 nM.

How did the potency estimated from few doses (PDXK; CATDS: 0.47551644164597001) turn out when `Cn1ccc(-c2cccc(Nc3ccnc4cc(-c5nccs5)ccc34)c2)n1` [GW525701_KCGS] was run?
The potency estimated from few doses was 1690 nM.

Which results are given for `COc1ncc(-c2cc(-c3ncc(CN4C[C@@H](C)O[C@@H](C)C4)o3)c3cn[nH]c3c2)cc1NS(C)(=O)=O` [GSK2292767]?
potency estimated from few doses (PDXK; CATDS: 9.0064918958082996E-2): 779 nM; potency estimated from few doses (PIK3CG; CATDS: 0.13255621983520199): 142 nM; potency estimated from few doses (PRKDC; CATDS: 9.7121910991741403E-2): 515 nM

For `CN(C)CCOc1ccc(-c2cc(-c3ccc(Cl)c(O)c3)c(-c3ccncc3)[nH]2)cc1.CN(C)CCOc1ccc(-c2cc(-c3ccc(Cl)c(O)c3)c(-c3ccncc3)[nH]2)cc1.Cl.Cl` [SB-684387-B], which potency estimated from few doses (PI4KA; CATDS: 0.33665131532266801) is on record?
Its potency estimated from few doses is 1060 nM.

How did the potency estimated from few doses (PDGFRB; CATDS: 1) turn out when `COc1ccc(-c2coc3ncnc(N)c23)cc1` [GW642125X] was run?
Its potency estimated from few doses is 1540 nM.

With `O=C1Nc2ccc(I)cc2C1=Cc1cc(Br)c(O)c(Br)c1` [GW305074X_KCGS] as the compound, how does the potency estimated from few doses (PIM2; [1]) read?
Its potency estimated from few doses is 2090 nM.

For `CN(C)S(=O)(=O)c1cc(-c2ccc3nccc(-c4cccc(S(N)(=O)=O)c4)c3c2)cnc1N` [GSK1669921A], which potency estimated from few doses (PI4KA; CATDS: 0.112986099678868) is on record?
Its potency estimated from few doses is 1300 nM.

What about the potency estimated from few doses (PIK3CG; CATDS: 0.14675867951409499) of the same compound?
The potency estimated from few doses was 466 nM.

What about the potency estimated from few doses (PRKDC; CATDS: 0.12241161716625901) of the same compound?
The potency estimated from few doses was 920 nM.

— publication PMC11062922 (Nature Chemical Biology, 2023)
